Source: PMC7862700, “An all-to-all approach to the identification of sequence-specific readers for epigenetic DNA modifications on cytosine”

Assays:
Test in all cases: DAPPL (digital affinity profiling via proximity ligation, sequencing); 10 mM Tris-HCl pH 7.5, 50 mM NaCl, 1 mM DTT, 4% glycerol, room temperature, 30 min; GST-TFs on glutathione beads, 16-mer random dsDNA library, 0.1% formaldehyde crosslink after washing; high values mean tight binding
Conditions in all cases: protein: recombinant; tags: N-terminal GST; dsDNA, one strand shown
ELK1 = molecular target: T1, ELK1 (Homo sapiens, UniProt P19419 1-428)
T1 sequence: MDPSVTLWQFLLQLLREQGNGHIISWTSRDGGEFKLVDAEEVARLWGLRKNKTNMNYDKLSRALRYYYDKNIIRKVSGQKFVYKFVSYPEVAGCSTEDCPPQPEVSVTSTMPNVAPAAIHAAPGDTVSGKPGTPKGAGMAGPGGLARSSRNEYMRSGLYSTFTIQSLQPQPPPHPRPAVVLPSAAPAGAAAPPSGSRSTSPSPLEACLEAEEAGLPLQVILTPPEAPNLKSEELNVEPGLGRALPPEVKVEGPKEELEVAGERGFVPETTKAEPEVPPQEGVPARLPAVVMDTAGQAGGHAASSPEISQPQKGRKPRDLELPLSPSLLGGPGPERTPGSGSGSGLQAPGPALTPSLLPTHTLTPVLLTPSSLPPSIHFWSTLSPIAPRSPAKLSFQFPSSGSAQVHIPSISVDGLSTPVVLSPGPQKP
Outline: (§1)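 A tag-only sample was pooled with DNA-barcoded human transcription factors that had been expressed in yeast as GST fusions and captured on glutathione beads. The pools were incubated for 30 min at room temperature with 200 nmole of a random double-stranded 16-mer DNA library in Tris/NaCl/DTT/glycerol buffer, then washed, crosslinked with 0.1% formaldehyde, proximity-ligated (BsaI/T4 ligase, 1 h, 37 °C), PCR-amplified and sequenced on an Illumina NextSeq500. Binding signal is each hexamer's read frequency for a factor divided by its frequency for the tag-only sample.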

GABPA = molecular target: T2, GABPA (Homo sapiens, UniProt Q06546 1-454)
T2 sequence: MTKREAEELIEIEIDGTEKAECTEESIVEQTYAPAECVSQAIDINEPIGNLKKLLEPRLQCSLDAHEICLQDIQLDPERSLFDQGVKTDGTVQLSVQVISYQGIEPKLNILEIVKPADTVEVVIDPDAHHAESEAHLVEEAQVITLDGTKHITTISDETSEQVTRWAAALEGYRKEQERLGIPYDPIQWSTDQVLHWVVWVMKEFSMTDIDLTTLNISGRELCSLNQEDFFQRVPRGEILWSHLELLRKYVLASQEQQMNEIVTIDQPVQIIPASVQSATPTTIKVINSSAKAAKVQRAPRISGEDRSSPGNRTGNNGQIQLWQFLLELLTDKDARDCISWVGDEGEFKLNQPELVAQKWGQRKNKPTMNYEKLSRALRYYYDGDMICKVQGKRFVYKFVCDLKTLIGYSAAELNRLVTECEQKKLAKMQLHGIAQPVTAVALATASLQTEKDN
Outline: as §1

ELF1 = ELF1 (Homo sapiens, UniProt P32519 1-619)
Outline: as §1

SPIB = SPIB (Homo sapiens, UniProt Q01892 1-262)
Outline: as §1

FEV = molecular target: T3, FEV (Homo sapiens, UniProt Q99581 1-238)
T3 sequence: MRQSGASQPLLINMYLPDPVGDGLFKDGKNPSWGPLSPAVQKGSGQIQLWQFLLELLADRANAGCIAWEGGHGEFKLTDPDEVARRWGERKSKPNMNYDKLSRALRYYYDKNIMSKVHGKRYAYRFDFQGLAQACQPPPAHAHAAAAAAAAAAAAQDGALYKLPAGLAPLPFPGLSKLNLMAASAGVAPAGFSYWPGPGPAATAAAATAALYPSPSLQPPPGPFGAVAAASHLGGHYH
Outline: as §1

ETV5 = ETV5 (Homo sapiens, UniProt P41161 1-510)
Outline: as §1

ELF4 = ELF4 (Homo sapiens, UniProt Q99607 1-663)
Outline: as §1

ELK4 = molecular target: T4, ELK4 (Homo sapiens, UniProt P28324-2 1-405)
T4 sequence: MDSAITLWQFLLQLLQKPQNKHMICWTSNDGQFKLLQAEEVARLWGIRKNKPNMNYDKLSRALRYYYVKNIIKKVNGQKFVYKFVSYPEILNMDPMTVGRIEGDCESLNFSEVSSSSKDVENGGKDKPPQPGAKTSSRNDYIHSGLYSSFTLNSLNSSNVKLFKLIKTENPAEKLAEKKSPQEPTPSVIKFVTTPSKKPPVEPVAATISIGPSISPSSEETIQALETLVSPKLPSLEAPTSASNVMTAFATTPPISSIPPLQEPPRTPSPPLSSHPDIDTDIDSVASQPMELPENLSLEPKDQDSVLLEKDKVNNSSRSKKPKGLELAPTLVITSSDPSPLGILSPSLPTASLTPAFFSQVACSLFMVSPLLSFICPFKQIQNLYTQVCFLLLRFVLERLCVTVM
Outline: as §1

ETV2 = molecular target: T5, ETV2 (Homo sapiens, UniProt O00321 1-342)
T5 sequence: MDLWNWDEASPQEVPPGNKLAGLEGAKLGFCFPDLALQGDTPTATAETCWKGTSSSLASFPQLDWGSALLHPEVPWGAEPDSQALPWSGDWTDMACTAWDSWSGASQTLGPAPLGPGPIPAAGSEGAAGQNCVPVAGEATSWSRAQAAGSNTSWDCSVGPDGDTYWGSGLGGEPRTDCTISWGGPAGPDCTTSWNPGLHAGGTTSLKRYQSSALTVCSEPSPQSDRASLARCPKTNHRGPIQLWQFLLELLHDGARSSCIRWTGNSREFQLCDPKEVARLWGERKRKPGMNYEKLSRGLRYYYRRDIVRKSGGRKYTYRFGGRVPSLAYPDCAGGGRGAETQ
Outline: as §1

ETV1 = ETV1 (Homo sapiens, UniProt P50549 1-477)
Outline: as §1

ERF = molecular target: T6, ERF (Homo sapiens, UniProt P50548 1-548)
T6 sequence: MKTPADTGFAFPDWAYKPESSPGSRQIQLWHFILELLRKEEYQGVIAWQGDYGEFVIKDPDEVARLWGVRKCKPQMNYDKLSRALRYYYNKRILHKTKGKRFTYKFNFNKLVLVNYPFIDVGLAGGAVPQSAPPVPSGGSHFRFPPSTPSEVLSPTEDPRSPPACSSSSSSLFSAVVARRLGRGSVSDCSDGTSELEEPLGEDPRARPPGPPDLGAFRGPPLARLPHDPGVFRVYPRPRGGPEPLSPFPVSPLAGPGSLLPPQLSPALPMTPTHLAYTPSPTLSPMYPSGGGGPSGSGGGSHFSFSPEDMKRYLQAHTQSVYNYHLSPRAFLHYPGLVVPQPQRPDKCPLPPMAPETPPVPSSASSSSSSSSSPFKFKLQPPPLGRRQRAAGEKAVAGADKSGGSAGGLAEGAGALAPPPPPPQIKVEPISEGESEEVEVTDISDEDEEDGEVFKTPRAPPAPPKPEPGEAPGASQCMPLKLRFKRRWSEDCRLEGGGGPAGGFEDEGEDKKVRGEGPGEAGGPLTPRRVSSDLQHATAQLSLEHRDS
Outline: as §1

ETV3L = molecular target: T7, ETV3L (Homo sapiens, UniProt Q6ZN32 1-361)
T7 sequence: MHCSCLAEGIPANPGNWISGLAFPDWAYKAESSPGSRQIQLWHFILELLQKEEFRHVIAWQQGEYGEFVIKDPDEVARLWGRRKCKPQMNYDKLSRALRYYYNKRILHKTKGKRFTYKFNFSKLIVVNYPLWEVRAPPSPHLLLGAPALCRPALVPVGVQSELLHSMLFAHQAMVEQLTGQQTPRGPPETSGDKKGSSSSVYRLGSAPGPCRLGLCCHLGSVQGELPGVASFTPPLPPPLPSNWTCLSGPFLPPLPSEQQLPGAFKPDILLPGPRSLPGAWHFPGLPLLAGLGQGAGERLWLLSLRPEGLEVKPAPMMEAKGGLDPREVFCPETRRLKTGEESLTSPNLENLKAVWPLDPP
Outline: as §1

ETS2 = molecular target: T8, ETS2 (Homo sapiens, UniProt P15036 1-469)
T8 sequence: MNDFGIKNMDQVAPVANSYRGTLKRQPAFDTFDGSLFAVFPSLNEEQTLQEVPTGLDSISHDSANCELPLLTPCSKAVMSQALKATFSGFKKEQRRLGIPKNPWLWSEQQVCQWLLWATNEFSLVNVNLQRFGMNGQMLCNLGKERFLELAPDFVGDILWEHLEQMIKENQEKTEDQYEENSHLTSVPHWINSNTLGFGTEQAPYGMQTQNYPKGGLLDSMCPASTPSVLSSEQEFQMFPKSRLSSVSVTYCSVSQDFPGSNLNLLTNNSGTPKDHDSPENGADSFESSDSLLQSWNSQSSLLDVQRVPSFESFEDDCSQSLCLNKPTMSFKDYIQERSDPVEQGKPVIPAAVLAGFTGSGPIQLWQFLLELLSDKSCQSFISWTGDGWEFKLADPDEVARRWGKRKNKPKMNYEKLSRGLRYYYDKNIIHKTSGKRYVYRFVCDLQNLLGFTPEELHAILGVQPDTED
Outline: as §1

EHF = molecular target: T9, EHF (Homo sapiens, UniProt Q9NZC4 1-300)
T9 sequence: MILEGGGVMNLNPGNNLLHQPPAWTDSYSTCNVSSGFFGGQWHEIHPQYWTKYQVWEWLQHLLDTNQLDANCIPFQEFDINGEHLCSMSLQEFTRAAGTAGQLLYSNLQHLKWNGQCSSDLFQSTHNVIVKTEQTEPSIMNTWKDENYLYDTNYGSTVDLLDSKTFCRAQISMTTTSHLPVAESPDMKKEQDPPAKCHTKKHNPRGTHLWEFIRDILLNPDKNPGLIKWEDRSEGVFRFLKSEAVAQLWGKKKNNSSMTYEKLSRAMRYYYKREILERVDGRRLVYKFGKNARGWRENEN
Outline: as §1

SPDEF = molecular target: T10, SPDEF (Homo sapiens, UniProt O95238 1-335)
T10 sequence: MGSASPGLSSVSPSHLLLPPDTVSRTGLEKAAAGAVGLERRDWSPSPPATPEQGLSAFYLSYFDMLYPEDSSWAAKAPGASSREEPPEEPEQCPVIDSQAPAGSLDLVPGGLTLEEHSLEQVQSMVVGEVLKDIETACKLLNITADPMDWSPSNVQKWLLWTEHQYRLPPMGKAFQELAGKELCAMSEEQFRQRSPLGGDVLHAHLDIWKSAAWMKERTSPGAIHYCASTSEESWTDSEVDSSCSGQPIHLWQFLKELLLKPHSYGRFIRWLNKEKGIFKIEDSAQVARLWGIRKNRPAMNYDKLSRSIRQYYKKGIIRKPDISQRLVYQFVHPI
Outline: as §1

ETV7 = molecular target: T11, ETV7 (Homo sapiens, UniProt Q9Y603 1-341)
T11 sequence: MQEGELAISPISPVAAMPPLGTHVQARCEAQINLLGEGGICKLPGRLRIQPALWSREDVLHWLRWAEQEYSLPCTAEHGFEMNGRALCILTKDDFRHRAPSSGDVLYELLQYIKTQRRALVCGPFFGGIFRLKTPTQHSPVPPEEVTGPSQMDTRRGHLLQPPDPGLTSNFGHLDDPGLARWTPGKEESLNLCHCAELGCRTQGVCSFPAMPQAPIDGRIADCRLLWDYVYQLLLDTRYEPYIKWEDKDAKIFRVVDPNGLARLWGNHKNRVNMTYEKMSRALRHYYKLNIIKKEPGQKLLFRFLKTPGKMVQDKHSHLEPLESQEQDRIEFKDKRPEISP
Outline: as §1

ETV3 = molecular target: T12, ETV3 (Homo sapiens, UniProt P41162-2 1-143)
T12 sequence: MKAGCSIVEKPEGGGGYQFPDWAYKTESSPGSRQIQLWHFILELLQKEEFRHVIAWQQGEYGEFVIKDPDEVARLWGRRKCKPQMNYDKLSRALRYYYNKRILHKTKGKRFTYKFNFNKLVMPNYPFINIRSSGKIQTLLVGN
Outline: as §1

ETV6 = ETV6 (Homo sapiens, UniProt P41212 1-452)
Outline: as §1

Chain of ETV1 (P50549 whole entry): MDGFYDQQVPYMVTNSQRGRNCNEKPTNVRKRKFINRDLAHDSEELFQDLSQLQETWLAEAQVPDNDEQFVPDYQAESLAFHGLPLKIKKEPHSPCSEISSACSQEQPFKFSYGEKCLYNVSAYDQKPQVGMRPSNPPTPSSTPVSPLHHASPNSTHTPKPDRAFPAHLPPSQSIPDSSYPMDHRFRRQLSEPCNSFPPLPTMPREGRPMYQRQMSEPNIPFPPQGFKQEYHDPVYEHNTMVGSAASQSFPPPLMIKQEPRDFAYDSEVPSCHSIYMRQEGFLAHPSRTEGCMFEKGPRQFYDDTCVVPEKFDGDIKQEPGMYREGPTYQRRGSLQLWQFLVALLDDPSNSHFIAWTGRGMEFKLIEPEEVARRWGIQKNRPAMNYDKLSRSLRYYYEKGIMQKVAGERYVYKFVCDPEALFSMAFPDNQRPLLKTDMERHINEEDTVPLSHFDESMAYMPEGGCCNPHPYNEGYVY
Chain of ELF1 (P32519 whole entry): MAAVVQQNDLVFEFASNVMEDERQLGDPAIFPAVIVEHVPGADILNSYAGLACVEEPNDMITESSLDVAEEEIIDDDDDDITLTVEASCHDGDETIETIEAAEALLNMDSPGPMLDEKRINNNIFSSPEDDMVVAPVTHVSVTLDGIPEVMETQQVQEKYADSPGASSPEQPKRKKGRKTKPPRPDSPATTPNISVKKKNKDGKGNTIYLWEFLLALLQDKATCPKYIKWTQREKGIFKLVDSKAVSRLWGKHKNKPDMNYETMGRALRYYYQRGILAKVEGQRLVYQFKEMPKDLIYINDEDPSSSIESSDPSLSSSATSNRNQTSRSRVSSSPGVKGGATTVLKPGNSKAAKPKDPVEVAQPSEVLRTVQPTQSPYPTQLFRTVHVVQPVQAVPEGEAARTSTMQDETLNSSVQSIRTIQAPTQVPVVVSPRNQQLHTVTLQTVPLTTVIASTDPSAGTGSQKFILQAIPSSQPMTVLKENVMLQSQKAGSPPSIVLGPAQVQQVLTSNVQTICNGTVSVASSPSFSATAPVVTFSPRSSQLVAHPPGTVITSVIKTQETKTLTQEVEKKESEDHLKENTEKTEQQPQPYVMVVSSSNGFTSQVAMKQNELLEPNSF
Chain of SPIB (Q01892 whole entry): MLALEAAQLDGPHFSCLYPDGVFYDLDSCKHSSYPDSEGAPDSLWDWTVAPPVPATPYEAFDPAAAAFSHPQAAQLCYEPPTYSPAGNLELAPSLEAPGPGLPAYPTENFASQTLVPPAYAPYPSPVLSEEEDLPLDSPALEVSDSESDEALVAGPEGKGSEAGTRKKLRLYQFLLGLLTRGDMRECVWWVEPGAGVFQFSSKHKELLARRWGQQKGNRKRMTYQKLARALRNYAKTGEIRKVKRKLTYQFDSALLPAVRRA
Chain of ETV5 (P41161 whole entry): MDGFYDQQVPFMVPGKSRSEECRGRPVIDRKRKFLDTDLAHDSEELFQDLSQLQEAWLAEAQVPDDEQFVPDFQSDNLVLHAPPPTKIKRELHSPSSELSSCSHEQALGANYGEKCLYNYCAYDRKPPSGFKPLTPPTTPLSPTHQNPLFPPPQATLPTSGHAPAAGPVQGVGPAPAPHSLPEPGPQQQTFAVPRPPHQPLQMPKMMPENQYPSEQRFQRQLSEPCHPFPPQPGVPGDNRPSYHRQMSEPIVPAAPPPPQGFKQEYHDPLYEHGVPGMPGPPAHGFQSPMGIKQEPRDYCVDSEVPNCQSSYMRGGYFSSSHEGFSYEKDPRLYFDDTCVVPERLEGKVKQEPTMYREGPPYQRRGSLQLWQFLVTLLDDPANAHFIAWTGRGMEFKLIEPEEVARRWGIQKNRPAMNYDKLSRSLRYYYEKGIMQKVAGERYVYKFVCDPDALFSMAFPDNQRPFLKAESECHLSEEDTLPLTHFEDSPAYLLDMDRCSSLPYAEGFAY
Chain of ELF4 (Q99607 whole entry): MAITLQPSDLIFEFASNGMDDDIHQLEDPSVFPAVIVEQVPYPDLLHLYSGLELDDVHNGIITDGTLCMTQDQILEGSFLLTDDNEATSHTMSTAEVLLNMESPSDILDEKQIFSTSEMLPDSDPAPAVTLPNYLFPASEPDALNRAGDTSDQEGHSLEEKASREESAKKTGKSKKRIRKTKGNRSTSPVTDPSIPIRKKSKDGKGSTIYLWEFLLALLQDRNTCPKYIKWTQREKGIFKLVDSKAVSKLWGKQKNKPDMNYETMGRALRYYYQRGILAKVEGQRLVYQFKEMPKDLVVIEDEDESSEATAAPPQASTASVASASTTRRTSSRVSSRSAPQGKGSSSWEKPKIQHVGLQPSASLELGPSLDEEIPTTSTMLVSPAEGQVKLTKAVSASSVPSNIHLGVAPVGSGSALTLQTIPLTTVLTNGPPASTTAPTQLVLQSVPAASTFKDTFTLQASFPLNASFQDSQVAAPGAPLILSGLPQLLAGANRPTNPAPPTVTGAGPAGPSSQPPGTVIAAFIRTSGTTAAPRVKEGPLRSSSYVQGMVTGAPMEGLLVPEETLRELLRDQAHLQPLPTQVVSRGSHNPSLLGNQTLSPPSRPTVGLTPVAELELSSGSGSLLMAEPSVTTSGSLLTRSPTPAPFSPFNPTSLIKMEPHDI
Chain of ETV6 (P41212 whole entry): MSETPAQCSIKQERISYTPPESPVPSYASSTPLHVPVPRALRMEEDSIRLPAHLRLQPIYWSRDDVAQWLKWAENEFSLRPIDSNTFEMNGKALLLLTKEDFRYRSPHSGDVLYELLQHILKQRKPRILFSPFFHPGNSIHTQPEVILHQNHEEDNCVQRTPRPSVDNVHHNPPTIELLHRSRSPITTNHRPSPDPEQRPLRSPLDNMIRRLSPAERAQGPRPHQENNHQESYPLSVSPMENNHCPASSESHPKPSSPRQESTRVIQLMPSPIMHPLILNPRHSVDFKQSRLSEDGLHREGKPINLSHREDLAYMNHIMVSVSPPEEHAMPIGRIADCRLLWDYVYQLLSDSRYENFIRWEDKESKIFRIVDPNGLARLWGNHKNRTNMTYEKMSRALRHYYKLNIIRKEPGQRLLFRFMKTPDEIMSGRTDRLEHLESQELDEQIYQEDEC

GCCTGA
binding signal (ELK1): 1.13 fold enrichment (6-mer frequency, TF over GST control) | binding signal (GABPA): 1.11 fold enrichment (6-mer frequency, TF over GST control) | binding signal (ELF1): 1.04 fold enrichment (6-mer frequency, TF over GST control) | binding signal (SPIB): 1.09 fold enrichment (6-mer frequency, TF over GST control) | binding signal (FEV): 1.1 fold enrichment (6-mer frequency, TF over GST control) | binding signal (ETV5): 1.09 fold enrichment (6-mer frequency, TF over GST control) | binding signal (ELF4): 1.06 fold enrichment (6-mer frequency, TF over GST control) | binding signal (ELK4): 1.07 fold enrichment (6-mer frequency, TF over GST control) | binding signal (ETV2): 1.03 fold enrichment (6-mer frequency, TF over GST control) | binding signal (ETV1): 1.05 fold enrichment (6-mer frequency, TF over GST control) | binding signal (ERF): 1.07 fold enrichment (6-mer frequency, TF over GST control) | binding signal (ETV3L): 1.12 fold enrichment (6-mer frequency, TF over GST control) | binding signal (ETS2): 1.02 fold enrichment (6-mer frequency, TF over GST control)

TTGTCA
binding signal (ELK1): 1.04 fold enrichment (6-mer frequency, TF over GST control) | binding signal (GABPA): 1.08 fold enrichment (6-mer frequency, TF over GST control) | binding signal (ELF1): 1.13 fold enrichment (6-mer frequency, TF over GST control) | binding signal (EHF): 1.11 fold enrichment (6-mer frequency, TF over GST control) | binding signal (SPIB): 1.21 fold enrichment (6-mer frequency, TF over GST control) | binding signal (FEV): 1.06 fold enrichment (6-mer frequency, TF over GST control) | binding signal (ETV5): 1.05 fold enrichment (6-mer frequency, TF over GST control) | binding signal (ELF4): 1.14 fold enrichment (6-mer frequency, TF over GST control) | binding signal (ELK4): 1.21 fold enrichment (6-mer frequency, TF over GST control) | binding signal (ETV2): 1.02 fold enrichment (6-mer frequency, TF over GST control) | binding signal (ETV1): 1.15 fold enrichment (6-mer frequency, TF over GST control) | binding signal (ERF): 1.3 fold enrichment (6-mer frequency, TF over GST control) | binding signal (ETV3L): 1.17 fold enrichment (6-mer frequency, TF over GST control) | binding signal (ETS2): 1.11 fold enrichment (6-mer frequency, TF over GST control) | binding signal (SPDEF): 1.06 fold enrichment (6-mer frequency, TF over GST control) | binding signal (ETV7): 1.2 fold enrichment (6-mer frequency, TF over GST control) | binding signal (ETV3): 1.16 fold enrichment (6-mer frequency, TF over GST control) | binding signal (ETV6): 1.07 fold enrichment (6-mer frequency, TF over GST control)
